Experiment [1] is described as follows: anti-His antibody binders, primary screen, artefact control for SMM control protein annotation, biochemical, small-molecule microarray, 635 nm fluorescence (AID 1128).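 Note: score merges feature fluorescence with signal-to-noise for each printed compound spot.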 The following applies: anti-His Alexa647 antibody binding, higher = more signal.
Experiment [2] relates to Human papillomavirus type 1a E7 protein (residues 1-88). Kind of experiment: HPV1a E7 small-molecule binders, primary screen, biochemical, small-molecule microarray, residues 1-88, 635 nm (AID 1129). The following applies: small-molecule microarray binding, fluorescence 635 nm; higher = more signal.
Experiment [3] concerns the target Focal adhesion kinase 1 (Homo sapiens) (UniProt Q05397). In words: small-molecule microarray binders of FAK, primary screen, biochemical, 635/667 nm fluorescence, BSA, DTT (AID 1130).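 Note: composite of spot emission at 667 nm and signal to noise over triplicate slides.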 The following applies: PTK2 binding, 635 nm fluorescence, higher = more signal.
Experiment [4] concerns Fibrinogen (Alexa647-labelled). Kind of experiment: fibrinogen binders on compound microarrays, profiling panel, artefact control for SMM control-protein annotation, biochemical, small-molecule microarray, 635/667 nm fluorescence (AID 1131).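 Note: z-score merges 667 nm fluorescence with per-spot signal-to-noise over triplicate slides.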 Particulars: fibrinogen-A647 binding fluorescence, higher = more signal.
The target in experiment [5] is Follistatin (Homo sapiens) (UniProt P19883). In words: follistatin binders on small-molecule microarrays, primary screen, biochemical, small-molecule microarray, 635/667 nm fluorescence (AID 1132). Particulars: FST binding, 635 nm fluorescence, higher = more signal.
For experiment [6], the target named is Fibroblast growth factor 2 (Homo sapiens) (UniProt P09038). Kind of experiment: FGF2 binders on small-molecule microarrays, primary screen, biochemical, small-molecule microarray, 635/667 nm fluorescence (AID 1133). The following applies: small-molecule microarray binding, FGF2, fluorescence 635/667; higher = more signal.
The nature of experiment [7]: mitochondrial membrane potential change in A549 cells, profiling panel, cell-based, JC-1 fluorescence, basal, 24 h, 100 nL (AID 1138).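 Note: A549 lung adenocarcinoma cells under basal conditions with no added stimulus; test concentration not given here.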 Particulars: higher = more signal.
The next experiment has as its system Lefty1. Kind of experiment: Lefty1 binders on small-molecule microarrays, primary screen, biochemical, small-molecule microarray, 635/667 nm fluorescence (AID 1139). Particulars: small-molecule microarray binding, fluorescence 635/667; higher = more signal.
Experiment [8] concerns wheat germ agglutinin (Triticum aestivum), Alexa647-labelled. In words: wheat germ agglutinin binders on compound microarrays, profiling panel, artefact control for SMM control-protein annotation, biochemical, small-molecule microarray, 635/667 nm fluorescence (AID 1140).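 Note: score merges 667 nm feature emission with signal to noise over triplicate slides.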 The following applies: WGA-A647 binding, 635 nm fluorescence, higher = more signal.
Experiment [9] addresses Luciferin 4-monooxygenase (Photinus pyralis) (UniProt P08659). In words: firefly luciferase enzyme inhibitors, primary screen, biochemical, luminescence, purified enzyme, 2006 set (AID 1141).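 Note: cell-free assay with purified firefly luciferase at 100 ng per well in PBS; test concentration not given here.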 The following applies: SteadyGlo luminescence, 30 min, higher = more signal, called active from +8 up or from −8 down.
Experiment [10] concerns Wnt5a (protein binding on small-molecule microarray). In words: Wnt5a binders on small-molecule microarray, primary screen, biophysical, 635/667 nm fluorescence (AID 1142).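 Note: fluorescence read at 667 nm with signal to noise per printed feature.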 The following applies: 635 nm fluorescence, higher = more signal.
Experiment [11] in a line: cell viability in Huh7 cells, primary screen, cytotoxicity control for HCV replication inhibitor project, CellTiter-Glo luminescence, basal, 48 h (AID 1143).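 Note: Huh7 hepatoma cells carrying a hepatitis C replication reporter with no stimulus; test concentration not given here.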 Particulars: Huh7 HCV replicon, higher = more signal, called active from +8 up or from −8 down. A general note: In ATP-based viability assays light output follows the ATP content of the culture.
The nature of experiment [12]: P. aeruginosa biofilm formation inhibitors, primary screen, PAO1 strain, BacTiter-Glo luminescence, LB-PBS (AID 1144). The following applies: 12 h, higher = more signal.
Experiment [13] can be described thus: CREB reporter modulators without forskolin, primary screen, cell-based, PC12, CRE-LacZ reporter, unstimulated (AID 1145). Particulars: no forskolin, luminescence, 4.5 h, higher = more signal, called active from +8 up or from −8 down.
Experiment [14] can be described thus: CREB reporter modulators under forskolin, primary screen, cell-based, PC12, CRE-LacZ reporter, forskolin-stimulated (AID 1146).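 Note: PC12 cells with 6xCRE LacZ reporter stimulated by forskolin 10 µM; beta-galactosidase reporter signal reflecting CREB driven transcription.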 The following applies: luminescence, 4.5 h, higher = more signal, called active from +8 up or from −8 down.
Experiment [15] concerns the target Streptavidin (Streptomyces avidinii) (UniProt P22629). Kind of experiment: streptavidin binders on small-molecule microarray, primary screen, artefact control for SMM compound annotation, biophysical, 635/667 nm fluorescence (AID 1147).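 Note: signal reflects streptavidin binding to arrayed compounds as a control protein.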 The following applies: streptavidin binding, higher = more signal.
Experiment [16] is described as follows: small-molecule binders of probe aInhba, primary screen, biochemical, small-molecule microarray, 635/667 nm fluorescence (AID 1148).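 Note: score merges 667nm spot fluorescence with signal-to-noise for antibody binding to printed compounds.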 The following applies: higher = more signal.
Experiment [17] concerns the target Torsin-1A (Homo sapiens) (UniProt O14656). In words: torsin A binders from cell lysate, primary screen, small-molecule microarray, wild-type, 635/667 nm (AID 1149). The following applies: COS7 hTOR1A-WT lysate, 635 nm fluorescence, higher = more signal.
For experiment [18] the target is unchanged. Kind of experiment: small-molecule binders of mutant TOR1A in lysate, primary screen, cell lysate, small-molecule microarray, COS7 lysate, 635/667 nm fluorescence (AID 1150).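 Note: score pools 667 nm emission and signal to noise measuring lysate protein binding.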 The following applies: COS7 hTOR1A mutant lysate, 635 nm fluorescence, higher = more signal.
Experiment [19] relates to Sonic hedgehog protein (Shh). Kind of experiment: small-molecule binders of Shh protein, primary screen, biochemical, small-molecule microarray, 635/667 nm fluorescence (AID 1151).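 Note: Shh protein binding to compounds spotted on small-molecule microarray slides; score combines spot fluorescence intensity with signal-to-noise across triplicate slides.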 The following applies: small-molecule microarray binding, 635 nm fluorescence; higher = more signal.

For 5 compounds, composite z-score and z-score results are on record in PubChem BioAssay.

Calls of active or inactive are those of the source. Unless noted, the rule behind the calls is not given here.

Sequence of Follistatin (Homo sapiens) (P19883 whole entry, looked up): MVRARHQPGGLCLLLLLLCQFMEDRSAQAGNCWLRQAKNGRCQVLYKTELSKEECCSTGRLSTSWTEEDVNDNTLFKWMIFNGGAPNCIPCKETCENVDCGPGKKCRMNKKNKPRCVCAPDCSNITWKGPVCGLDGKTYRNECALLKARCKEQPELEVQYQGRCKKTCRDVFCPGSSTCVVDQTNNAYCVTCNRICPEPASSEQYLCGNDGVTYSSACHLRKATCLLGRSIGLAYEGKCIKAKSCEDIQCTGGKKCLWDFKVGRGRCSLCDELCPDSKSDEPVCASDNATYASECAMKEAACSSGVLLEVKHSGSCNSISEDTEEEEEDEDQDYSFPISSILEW
Sequence of Torsin-1A (Homo sapiens) (O14656 whole entry, looked up): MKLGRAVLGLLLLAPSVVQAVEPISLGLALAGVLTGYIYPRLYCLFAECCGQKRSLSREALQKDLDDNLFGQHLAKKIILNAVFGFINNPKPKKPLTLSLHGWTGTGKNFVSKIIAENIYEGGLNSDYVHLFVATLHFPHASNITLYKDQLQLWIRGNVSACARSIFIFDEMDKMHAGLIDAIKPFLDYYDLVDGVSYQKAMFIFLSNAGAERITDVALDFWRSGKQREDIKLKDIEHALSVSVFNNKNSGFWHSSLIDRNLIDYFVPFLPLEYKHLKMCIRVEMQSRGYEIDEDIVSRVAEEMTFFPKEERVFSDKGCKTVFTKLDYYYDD
Sequence of Focal adhesion kinase 1 (Homo sapiens) (Q05397 whole entry, looked up): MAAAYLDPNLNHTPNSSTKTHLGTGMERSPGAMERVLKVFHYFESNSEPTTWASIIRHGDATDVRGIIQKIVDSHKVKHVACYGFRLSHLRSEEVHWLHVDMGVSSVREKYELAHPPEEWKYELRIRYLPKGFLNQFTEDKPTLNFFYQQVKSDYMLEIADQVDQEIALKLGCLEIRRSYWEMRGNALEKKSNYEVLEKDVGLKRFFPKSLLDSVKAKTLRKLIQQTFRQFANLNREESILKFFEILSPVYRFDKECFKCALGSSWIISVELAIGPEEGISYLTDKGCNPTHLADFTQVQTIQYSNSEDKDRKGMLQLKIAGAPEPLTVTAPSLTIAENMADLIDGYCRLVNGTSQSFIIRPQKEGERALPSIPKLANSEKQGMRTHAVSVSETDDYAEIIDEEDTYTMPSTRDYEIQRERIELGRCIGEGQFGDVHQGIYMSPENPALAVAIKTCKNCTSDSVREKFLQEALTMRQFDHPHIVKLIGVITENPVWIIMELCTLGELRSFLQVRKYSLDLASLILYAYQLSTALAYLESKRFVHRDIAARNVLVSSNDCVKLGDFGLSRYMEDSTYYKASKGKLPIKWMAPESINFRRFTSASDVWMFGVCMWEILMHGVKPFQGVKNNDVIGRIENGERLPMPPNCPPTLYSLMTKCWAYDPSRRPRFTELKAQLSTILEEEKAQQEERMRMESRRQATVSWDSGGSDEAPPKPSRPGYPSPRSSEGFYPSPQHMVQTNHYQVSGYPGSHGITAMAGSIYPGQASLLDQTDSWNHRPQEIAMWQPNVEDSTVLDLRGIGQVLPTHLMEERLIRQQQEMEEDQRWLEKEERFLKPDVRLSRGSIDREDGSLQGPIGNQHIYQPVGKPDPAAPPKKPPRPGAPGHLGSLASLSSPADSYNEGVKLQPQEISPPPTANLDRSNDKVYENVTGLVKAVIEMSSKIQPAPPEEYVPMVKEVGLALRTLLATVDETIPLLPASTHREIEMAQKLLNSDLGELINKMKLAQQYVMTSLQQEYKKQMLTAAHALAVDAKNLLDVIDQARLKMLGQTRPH
Sequence of Luciferin 4-monooxygenase (Photinus pyralis) (P08659 whole entry, looked up): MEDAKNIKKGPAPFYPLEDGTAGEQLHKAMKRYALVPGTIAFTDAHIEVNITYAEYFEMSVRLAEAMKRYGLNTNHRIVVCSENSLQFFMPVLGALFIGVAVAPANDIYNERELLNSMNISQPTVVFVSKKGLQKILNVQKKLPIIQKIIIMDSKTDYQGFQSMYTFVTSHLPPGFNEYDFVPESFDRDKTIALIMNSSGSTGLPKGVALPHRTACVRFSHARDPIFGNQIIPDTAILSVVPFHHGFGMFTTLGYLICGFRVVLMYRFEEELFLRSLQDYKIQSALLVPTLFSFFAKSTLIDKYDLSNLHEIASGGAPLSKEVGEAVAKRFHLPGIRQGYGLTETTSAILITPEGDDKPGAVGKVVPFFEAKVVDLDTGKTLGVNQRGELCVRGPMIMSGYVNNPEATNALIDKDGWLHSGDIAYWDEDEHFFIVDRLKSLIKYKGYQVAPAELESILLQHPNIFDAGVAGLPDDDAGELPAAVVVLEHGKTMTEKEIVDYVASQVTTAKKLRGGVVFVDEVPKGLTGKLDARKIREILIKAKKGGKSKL
Sequence of Fibroblast growth factor 2 (Homo sapiens) (P09038 whole entry, looked up): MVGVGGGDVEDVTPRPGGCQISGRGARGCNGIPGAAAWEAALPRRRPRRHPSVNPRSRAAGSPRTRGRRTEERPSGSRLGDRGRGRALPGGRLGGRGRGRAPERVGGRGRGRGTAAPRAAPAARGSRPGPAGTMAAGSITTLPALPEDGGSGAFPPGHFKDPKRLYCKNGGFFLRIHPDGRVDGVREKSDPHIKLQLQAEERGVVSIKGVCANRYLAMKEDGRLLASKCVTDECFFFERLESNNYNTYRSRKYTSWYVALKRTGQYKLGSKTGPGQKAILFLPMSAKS
Sequence of Streptavidin (Streptomyces avidinii) (P22629 whole entry, looked up): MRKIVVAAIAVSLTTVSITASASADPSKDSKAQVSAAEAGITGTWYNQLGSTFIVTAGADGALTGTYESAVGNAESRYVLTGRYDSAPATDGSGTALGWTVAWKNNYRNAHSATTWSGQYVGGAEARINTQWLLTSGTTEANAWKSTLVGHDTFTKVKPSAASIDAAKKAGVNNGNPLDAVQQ

Take `[N-]=[N+]=Nc1ccccc1[C@@H]1OC(c2ccc(OCCCO)cc2)=N[C@]1(Cc1ccccc1)C(N)=O`: the composite z-score was 1.91 in experiment [1]; 0.445 in [2]; 0.474 in experiment [3]; 0.899 in experiment [4]; 0.207 in [5]; -0.425 in [6]. Also, the composite z-score in the experiment with Lefty1 was -0.188; in experiment [8] it was 0.619; in [10], -0.0757; in [15], 0.533; in [16], 0.451; with Torsin-1A (Homo sapiens) [17], 0.245. Further, the composite z-score with Torsin-1A (Homo sapiens) [18] was 0.305; in [19], -0.0762. Also, the z-score in [7] was 1.86; in [9], -8.14 (active); in experiment [11] it was -2 (inactive); in experiment [12], -0.0461 (inactive); in experiment [13], 0.195 (inactive); in experiment [14], -1.49 (inactive).
Take `CC(C)CNC(=O)[C@@H]1c2ccccc2C(=O)N(Cc2ccccc2Cl)[C@H]1c1ccc(CO)cc1`: the composite z-score in experiment [1] is 1.48; in [2], 0.844; in [3], 0.401; in [4], -1.73; in experiment [5], -0.158; in experiment [6], 0.223. Moreover, the composite z-score in the experiment with Lefty1 is -0.785; in [8] it was -0.215; in [10], -0.0721; in experiment [15], -0.222; in experiment [16] it was -0.204; in the experiment with Torsin-1A (Homo sapiens) [17], 0.0521. For the same compound, the composite z-score in the experiment with Torsin-1A (Homo sapiens) [18] was 0.13; in experiment [19], 0.145. In addition, the z-score was 0.572 in [7]; 0.686 (inactive) in experiment [9]; -0.121 (inactive) in experiment [11]; -0.431 (inactive) in [12]; -0.179 (inactive) in [13]; -0.867 (inactive) in experiment [14].
With `O=C1c2ccccc2[C@@]2(Cc3ccccc3N(Cc3ccccc3)C2=O)[C@H](c2ccc(CO)cc2)N1Cc1ccccc1`, the composite z-score in experiment [1] was -1.16; in experiment [2], -1.58; in [3] it was -0.667; in experiment [4], -0.936; in [5], -1; in [6], -1.01. For the same compound, the composite z-score in the experiment on Lefty1 is -1.09; in [8], 0.168; in experiment [10], -0.201; in experiment [15], -0.0807; in experiment [16], -0.176; with Torsin-1A (Homo sapiens) [17], -0.953. Also, the composite z-score is -0.773 in the experiment with Torsin-1A (Homo sapiens) [18] and -0.907 in experiment [19]. The z-score in experiment [7] is 0.0926; in experiment [9], 0.407 (inactive); in experiment [11] it was 0.579 (inactive); in [12] it was -0.124 (inactive); in experiment [13], 0.0279 (inactive); in experiment [14], 0.806 (inactive).
`CCOC(=O)C1=C[C@@H](C(C)(C)C)N(S(=O)(=O)c2ccc(C)cc2)[C@H]1c1ccccc1Cl`: the composite z-score in [1] was found to be 1.31; in [2], 1.2; in experiment [3] it was 0.393; in [4], 0.776; in experiment [5], 0.953; in experiment [6] it was 0.119. In addition, the composite z-score with Lefty1 worked out at 0.386; in experiment [8], 1.18; in experiment [10] it was 0.548; in experiment [15], 1.11; in experiment [16], 0.029; with Torsin-1A (Homo sapiens) [17] it was 0.296. Also, the composite z-score with Torsin-1A (Homo sapiens) [18] was 0.315; in experiment [19], 0.577. The z-score in experiment [7] is 3.94; in experiment [9], 0.927 (inactive); in experiment [11], -3.79 (inactive); in experiment [12], 1.6 (inactive); in [13] it was 0.986 (inactive); in experiment [14], 1.53 (inactive).
As for `COCCOC(=O)N1C(=O)[C@@]2(c3cc(C#CCC(C(=O)OC)C(=O)OC)ccc31)[C@H](C(=O)N1CCc3cc(OC)c(OC)cc3C1)[C@H]1C(=O)O[C@H](c3ccccc3)[C@H](c3ccccc3)N1[C@@H]2c1ccc(O)cc1`, the composite z-score in [1] came out at 1.82; in [2], 1.21; in experiment [3], 0.221; in experiment [4], 0.787; in experiment [5] it was 1.36; in experiment [6], 1.59. The composite z-score in the experiment on Lefty1 came to 1.11; in experiment [8], 1.05; in experiment [10], 0.44; in experiment [15] it was 0.286; in experiment [16] it was 0.134; in the experiment with Torsin-1A (Homo sapiens) [17], 1.32. The composite z-score turned out to be 0.864 in the experiment with Torsin-1A (Homo sapiens) [18] and 1.9 in experiment [19]. Also, the z-score was -0.132 in [7]; 1.01 (inactive) in experiment [9]; -0.607 (inactive) in experiment [11]; 0.0314 (inactive) in [12]; 0.0653 (inactive) in experiment [13]; -0.572 (inactive) in experiment [14].
